PubChem BioAssay (NCI)
The panel holds about 83,000 compounds, 20% with a hit somewhere; the sample as a whole holds those more often.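 Percent growth is the endpoint: 0 to 100 indicates growth inhibition (40 means 60% inhibition), 0 means no net growth, and negative values indicate cell death.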 A number with no mark means an inactive call. Activity calls are given as the source filed them. How the source made its calls: active means growth percent below 10; inactive means the rest.

Columns and labels:
Assay in all cases: NCI-60 one-dose screen, 48 h (100 = growth as untreated, 0 = no growth, -100 = all killed)
[1] = test system: NCI-H522 lung; settings: 10 µM unless noted
[2] = test system: COLO 205 colon; settings: 10 µM
[3] = test system: MALME-3M melanoma; settings: 10 µM unless noted
[4] = test system: SNB-75 CNS; settings: 10 µM unless noted
[5] = test system: SNB-19 CNS; settings: 10 µM unless noted
[6] = test system: SK-MEL-5 melanoma; settings: 10 µM unless noted
[7] = test system: EKVX NSCLC; settings: 10 µM unless noted
[8] = test system: TK-10 renal; settings: 10 µM unless noted
[9] = test system: CCRF-CEM leukemia; settings: 10 µM unless noted
[10] = test system: SR leukemia; settings: 10 µM
[11] = test system: RPMI-8226 leukemia; settings: 10 µM unless noted
[12] = test system: IGROV1 ovarian; settings: 10 µM
[13] = test system: T-47D breast; settings: 10 µM unless noted
[14] = test system: MDA-MB-435 melanoma; settings: 10 µM unless noted
[15] = test system: HCT-116 colon; settings: 10 µM unless noted
[16] = test system: SK-MEL-2 melanoma; settings: 10 µM unless noted
[17] = test system: ACHN renal; settings: 10 µM unless noted
[18] = test system: U251 CNS; settings: 10 µM unless noted

SMILES | growth [1] | growth [2] | growth [3] | growth [4] | growth [5] | growth [6] | growth [7] [%] | growth [8] [%] | growth [9] [%] | growth [10] | growth [11] | growth [12] | growth [13] [%] | growth [14] | growth [15] | growth [16] | growth [17] | growth [18]
COC1=CC(=O)OC(CCc2ccc3c(c2)OCO3)C1 (stereo not drawn) | 76.9% | 108% | 136% | 96.3% | 103% | 102% | 122 | 102 | 85.4 | 122% | 107% | 116% | 94.7 | 112% | 106% | – | – | –
O=C1NC(=S)NC(=O)C1=Cc1ccccc1 | 117% | 103% | 132% | 85.7% | 107% | – | 111 | 182 | – | 121% | 130% | 119% | – | 124% | 107% | 196% | 100% | –
CC(=O)C1C(=O)N(C)C(=O)N(C)C1=O | 105% | 114% | 114% | 92.1% | 110% | 99.7% | – | 109 | – | 96.5% | 99.7% | 113% | 106 | 94.4% | 106% | 108% | 95.4% | –
Cc1ccc(N)cc1[As]=[As]c1cc(N)ccc1C (stereo not drawn) | -88.2% (active) | -69.3% (active) | -90.7% (active) | -99.6% (active) | -47.5% (active) | -87.2% (active) | – | – | – | -43.7% (active) | -40.2% (active) | -90.8% (active) | – | -89% (active) | -79.4% (active) | – | -91.6% (active) | -98.7% (active)
CCC(C)[C@H]1O[C@]2(C=C[C@@H]1C)C[C@@H]1C[C@@H](C/C=C(\C)[C@@H](OC3C[C@H](OC)C(O[C@H]4C[C@H](OC)[C@@H](O)[C@H](C)O4)[C@H](C)O3)[C@@H](C)/C=C/C=C3\CO[C@@H]4[C@H](O)C(C)=C[C@@H](C(=O)O1)[C@]34O)O2 (stereo partly drawn) | -28.8% (active) | -64.5% (active) | – | 3.26% (active) | 23.2% | – | 14.6 | 13.7 | – | -28.1% (active) | – | 13% | – | -31.6% (active) | -81.1% (active) | -57.2% (active) | -95.1% (active) | -16% (active)
COc1ccc(C2=NN(c3ccccc3)C(c3sc(N(CCCl)CCCl)nc3Cl)C2)cc1 (stereo not drawn) | 71% | 92.1% | 99.3% | – | – | 83.7% | 86 | 117 | 86.1 | 86.1% | – | – | 69.5 | 90.5% | 67% | – | 82.6% | 94.4%
CC1COC(=O)C1 (stereo not drawn) | 99.4% | 102% | 98.2% | 81.9% | 105% | 99.6% | – | – | 95.4 | – | 110% | 103% | 95.5 | 102% | – | 99.3% | 108% | 102%
CCCCn1cc(C(=O)/C(C#N)=C/c2cc3ccccc3nc2Cl)c2cc(OC)ccc21 | 99.6% | 104% | 88.6% | – | – | – | 93.9 | – | 33.4 | -12% (active) | – | 61.2% | 80.4 | 101% | 23.6% | 115% | – | 83.2%
CC(/C=N/N=C(N)N)=N/N=C(N)N | 117% | 81.7% | – | 71.5% | 87.3% | 107% | 92.9 | 74.2 | 90.1 | 78.4% | 95.7% | – | 60.1 | – | – | 14.8% | 94.5% | 89.6%
CCCCN(CCCC)CC(O)c1ccccc1 (stereo not drawn) | 112% | 134% | – | 91.5% | – | 118% | 96.7 | 115 | 99.8 | 102% | 113% | 115% | 127 | 105% | 114% | 115% | 102% | –
